{"source": "PubChem BioAssay (NCATS)", "note": "Active and inactive are the calls of the source.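 Rule for the calls: active = compounds whose dose series gives a full or clear partial fitted curve of increased nuclear translocation; inconclusive = weak partial curve or effect only at the top dose; inactive = no dose-dependent translocation response.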 Potency is the fitted concentration of half-maximal effect.", "data": [{"biological_target": "Glucocorticoid receptor (Homo sapiens) (UniProt P04150)", "sequence (P04150 whole entry, looked up, the tested form may be a part)": "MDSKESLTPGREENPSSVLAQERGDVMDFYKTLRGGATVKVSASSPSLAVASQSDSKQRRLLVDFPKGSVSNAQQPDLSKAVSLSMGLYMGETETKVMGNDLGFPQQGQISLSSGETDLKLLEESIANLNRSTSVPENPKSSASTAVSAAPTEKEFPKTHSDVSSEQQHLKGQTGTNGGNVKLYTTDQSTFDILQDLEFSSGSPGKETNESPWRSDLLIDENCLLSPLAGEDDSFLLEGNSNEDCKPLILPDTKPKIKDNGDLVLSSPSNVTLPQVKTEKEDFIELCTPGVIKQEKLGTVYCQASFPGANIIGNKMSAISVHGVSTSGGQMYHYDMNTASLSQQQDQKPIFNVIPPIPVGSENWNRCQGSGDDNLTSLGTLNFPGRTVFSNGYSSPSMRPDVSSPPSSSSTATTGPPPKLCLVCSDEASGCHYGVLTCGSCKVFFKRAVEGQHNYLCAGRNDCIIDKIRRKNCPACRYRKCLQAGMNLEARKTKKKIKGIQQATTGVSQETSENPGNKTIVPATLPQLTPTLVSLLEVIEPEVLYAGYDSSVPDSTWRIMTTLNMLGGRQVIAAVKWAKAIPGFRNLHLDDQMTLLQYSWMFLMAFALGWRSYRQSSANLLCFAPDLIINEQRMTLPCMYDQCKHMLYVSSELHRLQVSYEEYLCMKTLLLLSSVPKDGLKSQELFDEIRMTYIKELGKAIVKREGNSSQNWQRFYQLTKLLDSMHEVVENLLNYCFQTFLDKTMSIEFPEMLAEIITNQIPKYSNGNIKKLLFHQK", "assay": "GR-GFP Redistribution (AID 450)", "details": "U2OS GR-GFP nuclear translocation, laser cytometry, 2 h", "text": "NIH Molecular Libraries Screening Centers Network [MLSCN]\nNIH Chemical Genomics Center [NCGC]\nThe glucocorticoid receptor (GR) Redistribution assay (BioImage) enables the visualization of GR cytoplasmic to nuclear translocation by the use of a GR-GFP fusion. GR is normally cytosolic, however ligands such as dexamethasone, cause nuclear translocation where the protein binds to response elements and interacts with various co-factors to modulate transcription. Because both functional agonists and antagonists can induce nuclear translocation, this assay can detect ligands regardless of their effects on gene expression. GR-GFP expressing U20S cells were used here. Dexamethasone was the positive control for translocation and data normalization. Detection of nuclear translocation was performed in 1536-well plates using the Acumen laser scanning plate cytometer (TTP LabTech). Validation of this assay and a detailed protocol have been described.\nNCGC Assay Protocol Summary:\nGR-GFP U2OS cells were maintained in DMEM with Glutamax and high glucose, 1% v/v penicillin-streptomycin, and 0.5 mg/mL Geneticin. For cell culture, 10% […] fetal bovine serum (FBS) was used (Invitrogen #26140-079). For cell plating 10% dextran, charcoal-stripped FBS (Hyclone SH30068.03) was used. U2OS cells were trypsin treated, suspended in medium, and passed through a 40 um basket filter. The cells were seeded at 600 cells/5 uL/well into clear-bottom black sided 1536-well plates and incubated for approximately 20 hrs, 37degC, 5%, CO2 in a tissue culture incubator. Twenty-three nL of compound was delivered by pin tool and the plates were incubated as above for 2 hrs. The compounds were tested as a 7-point titration ranging from 46 uM to 0.6 nM. The cells were fixed using the Kalypsys Washer/Dispenser station. The fixing protocol involved aspiration of the cell media, addition of 6 uL/well of PBS, aspiration of PBS, addition of 5uL/well of 100% methanol, aspiration of methanol, and addition of 3 uL/well PBS with 1.5 uM propidium iodide (PI). The plates were read by the Acumen Explorer using a 1 x 8 um scan of the whole well area. PI fluorescence triggered the collection of PI and GFP signals. A nuclei population was defined by a 10 to 100 um width and depth filter that eliminated small and large fluorescent particles. Two subpopulations of nuclei were then defined by peak intensity of GFP fluorescence to obtain translocated and untranslocated objects. The number of translocated objects was used for data normalization.\nKeywords: NIH Roadmap, MLSCN, MLI, MLSMR, sOGT, qHTS, NCGC", "values": [{"smiles": "COc1ccccc1CNc1ncncc1-c1ccccc1Cl", "Potency": "> 46 µM (inactive)"}, {"smiles": "COC(=O)c1cc(Br)c(=O)n(Cc2ccc3c(c2)OCO3)c1", "Potency": "> 20.6 µM (inactive)"}, {"smiles": "COc1cccc(-c2nc(NCc3cccnc3)c3ccccc3n2)c1", "Potency": "> 46 µM (inactive)"}, {"smiles": "COc1ccccc1CNc1cc(-c2ccccc2CN(C)C)ncn1", "Potency": "> 46 µM (inactive)"}, {"smiles": "COc1ccccc1CNc1ncnc2ccc(-c3ccc(C(=O)N(C)C)cc3)cc12", "Potency": "> 46 µM (inactive)"}, {"smiles": "CCNc1ncc2ncc(=O)n(Cc3cccc(OC)c3)c2n1", "Potency": "> 9.22 µM (inactive)"}, {"smiles": "CN(C)C(=O)c1ccc(-c2nc(N3CCOCC3)c3ccccc3n2)cc1", "Potency": "> 46 µM (inactive)"}, {"smiles": "CN1CCN(c2nc(-c3cccnc3)nc3ccccc23)CC1", "Potency": "> 46 µM (inactive)"}, {"smiles": "Cn1c(=O)c(-c2ccc(Cl)cc2)nc2cncnc21", "Potency": "> 9.22 µM (inactive)"}, {"smiles": "COc1cccc(-c2ccc3ncnc(NCc4cnc(C)cn4)c3c2)c1", "Potency": "> 46 µM (inactive)"}, {"smiles": "CCOc1ccc2nc3cc(N=Nc4ccc(N)nc4N)ccc3c(N)c2c1", "Potency": "> 46 µM (inactive)"}, {"smiles": "COc1ccccc1CNc1ncncc1-c1ccccc1C(F)(F)F", "Potency": "> 46 µM (inactive)"}, {"smiles": "COc1ccc2[nH]cc(CCNc3ncncc3-c3ccc4c(c3)OCO4)c2c1", "Potency": "> 46 µM (inactive)"}, {"smiles": "COCCNc1ncnc2ccc(-c3ccccc3OC)cc12", "Potency": "> 46 µM (inactive)"}, {"smiles": "COc1cccc(-c2cncnc2NCCN2CCOCC2)c1", "Potency": "> 46 µM (inactive)"}, {"smiles": "CC1=C(C#N)C(=O)OC(C)(C)C1", "Potency": "> 20.6 µM (inactive)"}, {"smiles": "COc1ccc(Oc2ncc3nc(-c4ccc(F)cc4)c(=O)n(C[C@H]4CCCO4)c3n2)cc1", "Potency": "> 9.22 µM (inactive)"}, {"smiles": "CCC(NC(=O)Nc1ncccc1C)(C(F)(F)F)C(F)(F)F", "Potency": "> 20.6 µM (inactive)"}, {"smiles": "COc1ccc2[nH]cc(CCNc3cc(-c4ccccc4OC)ncn3)c2c1", "Potency": "> 46 µM (inactive)"}, {"smiles": "O=C(/C=N/O)NCCCN1CCOCC1", "Potency": "> 20.6 µM (inactive)"}, {"smiles": "CN(C)c1nc(-c2cccc(C#N)c2)nc2ccccc12", "Potency": "> 46 µM (inactive)"}, {"smiles": "COc1ccccc1-c1nc(NC2CC2)c2ccccc2n1", "Potency": "> 46 µM (inactive)"}, {"smiles": "O=c1c(-c2ccccc2)nc2cncnc2n1Cc1ccccc1", "Potency": "> 9.22 µM (inactive)"}, {"smiles": "COc1ccc(CNc2ncncc2-c2ccccc2OC)c(OC)c1", "Potency": "> 46 µM (inactive)"}, {"smiles": "O=C1c2ccccc2C(=O)C1c1ccc2ccccc2n1", "Potency": "> 20.6 µM (inactive)"}, {"smiles": "O=c1c(CCc2ccccc2)nc2cnc(Oc3ccccc3)nc2n1C1CC1", "Potency": "> 9.22 µM (inactive)"}, {"smiles": "c1ccc2c(NCCN3CCOCC3)nc(-c3ccc4c(c3)OCO4)nc2c1", "Potency": "> 46 µM (inactive)"}, {"smiles": "O=c1cc(-c2cccc(O)c2)oc2c(O)c(O)ccc12", "Potency": "> 46 µM (inactive)"}, {"smiles": "O=c1c(CCc2ccccc2)nc2cncnc2n1Cc1ccccc1", "Potency": "> 46 µM (inactive)"}, {"smiles": "CCN(CC)c1ccc2cc(-c3nnc(-c4ccncc4)o3)c(=O)oc2c1", "Potency": "3.51 µM (active)"}, {"smiles": "CN(C)c1ncc2nc(-c3ccccc3)c(=O)n(C)c2n1", "Potency": "> 9.22 µM (inactive)"}, {"smiles": "COCCn1c(=O)c(CCc2ccccc2)nc2cnc(OCc3ccccc3)nc21", "Potency": "> 9.22 µM (inactive)"}, {"smiles": "CN(C)C(=O)c1ccc(-c2cc(NCc3ccccc3)ncn2)cc1", "Potency": "> 46 µM (inactive)"}, {"smiles": "Cc1nc2cnc(N3CCN(C)CC3)nc2n(CCc2ccccc2)c1=O", "Potency": "> 9.22 µM (inactive)"}, {"smiles": "COc1ccc(Oc2ncc3nc(-c4cccc(C#N)c4)c(=O)n(Cc4cccc(OC)c4)c3n2)cc1", "Potency": "> 9.22 µM (inactive)"}, {"smiles": "COc1cccc(Nc2ncc3nc(-c4cccs4)c(=O)n(C[C@H]4CCCO4)c3n2)c1", "Potency": "> 9.22 µM (inactive)"}, {"smiles": "c1ccc2c(NCCN3CCOCC3)nc(-c3ccoc3)nc2c1", "Potency": "> 46 µM (inactive)"}, {"smiles": "COc1ccc2[nH]cc(CCNc3nc(-c4c(C)noc4C)nc4ccccc34)c2c1", "Potency": "> 46 µM (inactive)"}, {"smiles": "CCN(CC)c1ccc2cc(C(=O)Nc3ccccn3)c(=O)oc2c1", "Potency": "> 20.6 µM (inactive)"}, {"smiles": "COc1ccc(CNc2cc(-c3cccc(NS(C)(=O)=O)c3)ncn2)c(OC)c1", "Potency": "> 46 µM (inactive)"}]}]}
